The results in this text go back to PubChem BioAssay (NCATS).

Experiment [1] concerns the target Rap guanine nucleotide exchange factor 3 (Homo sapiens) (UniProt O95398). In words: Confirmatory qHTS for antagonist of cAMP-regulated guanine nucleotide exchange factor 3 (EPAC1) (AID 1645880). Also: nearly all actives have a fitted effect of over 55% in size. Also: potency is read from the fitted curve at half-maximal effect. The following applies: EPAC1 Rap1B-BODIPY-GDP exchange, fluorescence; series mostly up to 115 µM. The gist of the method:
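Nucleotide exchange uses 100 nM EPAC1, 250 nM RAP1B-BODIPY-GDP and 50 uM GDP, with compounds in a concentration-titration series. After 5 min at room temperature, fluorescence (480 nm ex/540 nm em) is read every 5 min for 30 min. Data are normalized to control ATA and DMSO.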
(In general: qHTS replaces the single test concentration by a dilution series.)

Experiment [2] shares this target. Briefly: Confirmatory qHTS for agonist of cAMP-regulated guanine nucleotide exchange factor 3 (EPAC1) (AID 1645881).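 Also: EPAC1 catalysed release of BODIPY-GDP from Rap1B seen as fluorescence loss; 100% = effect of cAMP agonist control; nearly all actives have a fitted effect of over 75% in size.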 The following applies: EPAC1 Rap1B BODIPY-GDP exchange fluorescence; series mostly up to 154 µM.
For experiment [3], the target named is Rap guanine nucleotide exchange factor 4 (Homo sapiens) (UniProt Q8WZA2). In words: Confirmatory qHTS for agonist of cAMP-regulated guanine nucleotide exchange factor 4 (EPAC2) (AID 1645884).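 Also: nucleotide exchange releases bodipy-GDP from Rap1 and this lowers its fluorescence; % is scaled to controls: 0 for no effect and ±100 for the full control effect; nearly all actives have a fitted effect of over 65% in size.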 Conditions: EPAC2 GEF activity, Rap1B-BODIPY-GDP fluorescence; series mostly up to 154 µM.
Chain of Rap guanine nucleotide exchange factor 4 (Homo sapiens) (Q8WZA2 whole entry, looked up): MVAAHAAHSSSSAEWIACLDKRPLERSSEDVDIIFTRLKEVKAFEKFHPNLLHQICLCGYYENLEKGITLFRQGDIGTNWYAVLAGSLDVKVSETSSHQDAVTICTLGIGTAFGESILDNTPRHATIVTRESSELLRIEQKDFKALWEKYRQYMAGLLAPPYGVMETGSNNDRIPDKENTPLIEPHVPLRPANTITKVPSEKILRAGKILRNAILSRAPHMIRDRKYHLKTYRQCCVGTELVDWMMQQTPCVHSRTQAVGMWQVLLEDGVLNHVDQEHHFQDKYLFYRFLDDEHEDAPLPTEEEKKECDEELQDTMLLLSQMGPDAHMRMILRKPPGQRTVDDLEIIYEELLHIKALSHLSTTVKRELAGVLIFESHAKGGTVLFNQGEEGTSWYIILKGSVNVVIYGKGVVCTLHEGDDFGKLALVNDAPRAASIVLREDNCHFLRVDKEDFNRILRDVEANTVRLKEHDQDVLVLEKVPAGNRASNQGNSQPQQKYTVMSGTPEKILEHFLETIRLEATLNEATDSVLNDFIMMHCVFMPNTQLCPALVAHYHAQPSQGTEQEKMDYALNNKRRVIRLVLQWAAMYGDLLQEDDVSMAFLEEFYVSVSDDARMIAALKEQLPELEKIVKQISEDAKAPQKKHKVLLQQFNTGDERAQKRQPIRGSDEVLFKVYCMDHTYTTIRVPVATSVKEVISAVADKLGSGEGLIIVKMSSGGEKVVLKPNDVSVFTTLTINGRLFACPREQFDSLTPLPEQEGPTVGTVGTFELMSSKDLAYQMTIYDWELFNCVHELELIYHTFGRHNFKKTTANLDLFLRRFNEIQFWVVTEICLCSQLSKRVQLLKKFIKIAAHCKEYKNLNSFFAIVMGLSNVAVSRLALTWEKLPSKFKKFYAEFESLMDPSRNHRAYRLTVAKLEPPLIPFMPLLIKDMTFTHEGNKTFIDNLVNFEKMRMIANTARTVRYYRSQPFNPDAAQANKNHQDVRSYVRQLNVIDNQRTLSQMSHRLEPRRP
The target is the same in experiment [4]. In words: Confirmatory qHTS for antagonist of cAMP-regulated guanine nucleotide exchange factor 4 (EPAC2) (AID 1645885). Also: nearly all actives have a fitted effect of over 25% in size. Also: potency is read from the fitted curve at half-maximal effect. As to activity change, negative = inhibition: % is scaled to controls: 0 for no effect and ±100 for the full control effect. The following applies: EPAC2 Rap1B-BODIPY-GDP exchange fluorescence, biochemical; series mostly up to 12.7 µM.
Experiment [5] has as its target Rap guanine nucleotide exchange factor 3 (Homo sapiens) (UniProt O95398). In words: Counterscreen qHTS for antagonist of cAMP-regulated guanine nucleotide exchange factor 3 (EPAC1) (AID 1645888).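 Also: fluorescence loss as bound BODIPY-GDP is released from Rap1B; % of control where 0% means no effect.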 The following applies: Rap1B-BODIPY-GDP nucleotide exchange, fluorescence; series mostly up to 154 µM. The procedure, abridged:
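Rap1B-BODIPY-GDP 250 nM + GDP 50 uM; cpds 7-pt, final 9.74 nM–152 uM (activator mode) or from 7.32 nM upwards (inhibitor mode); RT; FI 480/540 nm at 5 and 30 min, then ± cAMP, reread.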
Background: The purpose of a counterscreen is to sort out artefacts and off-target activity.

Results filed as inconclusive are left out. A number with no mark means an inactive call. The source made the active and inactive calls. Calls follow the shape of the dose curve; as a rule, active = well fitted curve in the direction sought with a large enough effect; inconclusive = small, poorly fitted or top-dose-only effect, or another doubt; inactive = no such curve, though single readings can be large; an effect the other way counts as inactive or inconclusive.

Chain of Rap guanine nucleotide exchange factor 3 (Homo sapiens) (O95398 whole entry, looked up): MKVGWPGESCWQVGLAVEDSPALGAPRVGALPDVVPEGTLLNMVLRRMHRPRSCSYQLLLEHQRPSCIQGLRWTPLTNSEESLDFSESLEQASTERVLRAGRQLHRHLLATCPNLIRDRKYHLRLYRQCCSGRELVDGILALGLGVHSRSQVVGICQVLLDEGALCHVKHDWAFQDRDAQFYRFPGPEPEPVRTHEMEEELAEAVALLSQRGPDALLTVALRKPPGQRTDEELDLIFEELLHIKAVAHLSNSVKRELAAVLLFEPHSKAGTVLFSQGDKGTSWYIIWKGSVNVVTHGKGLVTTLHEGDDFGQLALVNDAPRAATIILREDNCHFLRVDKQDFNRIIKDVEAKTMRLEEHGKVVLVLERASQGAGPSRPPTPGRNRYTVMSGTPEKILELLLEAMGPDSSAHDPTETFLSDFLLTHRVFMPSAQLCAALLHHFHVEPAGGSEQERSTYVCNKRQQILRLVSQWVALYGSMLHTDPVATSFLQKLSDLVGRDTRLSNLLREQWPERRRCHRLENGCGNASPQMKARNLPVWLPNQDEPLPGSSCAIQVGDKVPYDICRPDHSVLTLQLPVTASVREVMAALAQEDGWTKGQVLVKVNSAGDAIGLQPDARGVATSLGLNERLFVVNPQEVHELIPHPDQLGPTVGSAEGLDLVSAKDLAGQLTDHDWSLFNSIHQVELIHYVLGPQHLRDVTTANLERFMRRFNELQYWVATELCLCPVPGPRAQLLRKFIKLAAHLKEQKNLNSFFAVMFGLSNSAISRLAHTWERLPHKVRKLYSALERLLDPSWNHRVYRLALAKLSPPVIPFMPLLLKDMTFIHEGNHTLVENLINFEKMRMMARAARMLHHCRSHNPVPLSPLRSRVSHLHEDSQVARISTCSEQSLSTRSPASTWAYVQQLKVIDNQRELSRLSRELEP

Take `O=C(Nc1ccccc1)c1ccccc1Br`: the Potency entry in experiment [1], in experiment [2], in experiment [3], in experiment [4] and in experiment [5] was “inactive” throughout.
On to `CCCNC(=O)c1ccc2c(=O)c(O)c(-c3ccsc3)[nH]c2c1`, for which the Potency result in experiment [1], in experiment [2] and in experiment [4] was “inactive” each time. Also, the activation in experiment [3] was -5.87% [at 17.1 µM, percent relative to cAMP agonist control]. Further, in experiment [5], the activity change, negative = inhibition is -0.0367% [at 30.8 µM].
As to `CCc1ccc(NC(=O)CSc2nnc(Cc3cccn3C)n2-c2ccc(OC)cc2)cc1`, the Potency entry in experiment [1], in experiment [2] and in experiment [4] was “inactive” throughout. In addition, the activation in experiment [3] is 15.3% [at 17.1 µM, percent relative to cAMP agonist control]. Besides, the activity change, negative = inhibition in experiment [5] is -10.1% [at 30.8 µM].
For `CCOC(=O)Cc1nnc(NC(=O)CSc2nnc3c(n2)[nH]c2ccccc23)s1`, the Potency in experiment [1] is 44.7 µM (active). The Potency result in experiment [2] and in experiment [4] was “inactive” in each case. Moreover, in experiment [3], the activation is 6.98% [at 17.1 µM, percent relative to cAMP agonist control]. The activity change, negative = inhibition in experiment [5] was -37.4% [at 30.8 µM].
As for `Cc1ccc(N2NC(=O)/C(=C\c3cc4c(cc3[N+](=O)[O-])OCO4)C2=O)cc1C`, the Potency in experiment [1] is 75.7 µM (active). Also, the Potency entry in experiment [2], in experiment [3], in experiment [4] and in experiment [5] was “inactive” in each case.
On to `O=C1C(=Cc2cn(-c3ccccc3)nc2-c2ccc(OCc3ccccc3)cc2)SC(=S)N1CCS(=O)(=O)O`, for which the Potency in experiment [1] is 33.8 µM (active). Also, the Potency entry in experiment [2], in experiment [3], in experiment [4] and in experiment [5] was “inactive” throughout.
For `Oc1ccc(-c2csc(Nc3cccnc3)n2)cc1`, the Potency result in experiment [1], in experiment [2] and in experiment [4] was “inactive” throughout. The activation in experiment [3] was 0.321% [at 17.1 µM, percent relative to cAMP agonist control]. Besides, the activity change, negative = inhibition in experiment [5] is -8.51% [at 30.8 µM].
For `Cc1ccc(NC(=O)Cn2nc(C)c3nn(-c4ccc(Cl)cc4)c(C)c3c2=O)cc1F`, the Potency entry in experiment [1], in experiment [2], in experiment [3], in experiment [4] and in experiment [5] was “inactive” each time.
As for `COC(=O)c1ccc(CNC(=O)/C=C/[C@H]2O[C@@H](n3cc(C)c(=O)[nH]c3=O)C[C@@H]2O)cc1`, the Potency entry in experiment [1], in experiment [2], in experiment [3], in experiment [4] and in experiment [5] was “inactive” throughout.
In the case of `Cc1cc(SCC(=O)c2ccc(O)c(O)c2)nc2ccccc12`, the Potency in experiment [1] was 14.1 µM (active). Also, the Potency entry in experiment [2] and in experiment [4] was “inactive” throughout. Besides, the activation in experiment [3] is 11.2% [at 17.1 µM, percent relative to cAMP agonist control]. Further, in experiment [5], the activity change, negative = inhibition is -6.86% [at 30.8 µM].
Turning to `Cc1ccc(C2=N/C(=C\c3c(C)nn(-c4ccccc4)c3N3CCCC3)C(=O)O2)cc1`, the Potency result in experiment [1], in experiment [2], in experiment [3] and in experiment [5] was “inactive” each time. Further, the Potency in experiment [4] was 15.1 µM (active).
Turning to `CCOC(=O)c1cc2c(=O)n3ccccc3nc2n(Cc2ccco2)c1=NC(=O)c1ccc(Br)cc1`, the Potency in experiment [1] was 75.7 µM (active). Also, the Potency entry in experiment [2], in experiment [3] and in experiment [5] was “inactive” throughout. Further, the outcome in experiment [4] is “inactive [at 12.7 µM]”.
Regarding `COC(=O)c1c(SC)nc2ccccc2c1OCc1cccc(C)c1`, the Potency entry in experiment [1], in experiment [2], in experiment [3], in experiment [4] and in experiment [5] was “inactive” in each case.
Turning to `O=C1S/C(=C\c2ccc(N3CCOCC3)o2)C(=O)N1c1ccccc1`, the Potency result in experiment [1], in experiment [2], in experiment [3], in experiment [4] and in experiment [5] was “inactive” in each case.
Take `Cc1ccc(C2CC(=O)Oc3cc(C)cc(C)c32)cc1` (stereo not given): the Potency entry in experiment [1], in experiment [2], in experiment [3], in experiment [4] and in experiment [5] was “inactive” in each case.
As to `N#CC1=C(N)SC(N)=C(C#N)C1c1cccc(Oc2ccccc2)c1`, the Potency in experiment [1] is 67.5 µM (active). The Potency result in experiment [2], in experiment [3], in experiment [4] and in experiment [5] was “inactive” each time.
On to `OC(c1ccc(Cl)c(Cl)c1)c1ncc(-c2ccc(Cl)cc2)[nH]1` (stereo not given), for which the Potency entry in experiment [1], in experiment [2] and in experiment [4] was “inactive” each time. For the same molecule, in experiment [3], the activation was -3.18% [at 17.1 µM, percent relative to cAMP agonist control]. Also, in experiment [5], the activity change, negative = inhibition is -2.17% [at 30.8 µM].
In the case of `COc1ccc(S(=O)(=O)N2CCOC23CCN(S(=O)(=O)c2ccc(F)cc2C)CC3)cc1`, the Potency entry in experiment [1], in experiment [2], in experiment [3], in experiment [4] and in experiment [5] was “inactive” each time.
`CNC(=O)c1c(NC(=O)C2=COCCO2)sc(C)c1C`: the Potency result in experiment [1], in experiment [2], in experiment [3], in experiment [4] and in experiment [5] was “inactive” throughout.
As to `CNC[C@H]1Oc2ccc(NC(=O)Nc3ccccc3)cc2CC(=O)N([C@H](C)CO)C[C@H]1C`, the Potency result in experiment [1], in experiment [2], in experiment [3], in experiment [4] and in experiment [5] was “inactive” in each case.
As to `O=c1cc(CSc2ccccc2)nc(-c2ccncc2)[nH]1`, the Potency result in experiment [1], in experiment [2], in experiment [3], in experiment [4] and in experiment [5] was “inactive” each time.
For the molecule `COc1ccc2oc(C)c(C(=O)c3ccc(C)cc3)c2c1`, the Potency result in experiment [1], in experiment [2] and in experiment [4] was “inactive” each time. Further, the activation in experiment [3] was 14.7% [at 17.1 µM, percent relative to cAMP agonist control]. In experiment [5], the activity change, negative = inhibition is -20.6% [at 30.8 µM].
